Results on 16 compounds are retold here after PubChem BioAssay.

Experiment [1] can be described thus: binders of probe aFSTL3 on microarray, primary screen, stem cell growth factor project, biochemical, small-molecule microarray, fluorescence 635/667 (AID 1064).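 Also: measures binding of the biotinylated anti-FSTL3 antibody to printed compounds.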 The note with it: higher = more signal.
A short description of experiment [2]: binders from COS7 lysate, DM2A8 probe, primary screen, torsin A project, cell lysate, small-molecule microarray, fluorescence 635/667 (AID 1065). The settings on record: higher = more signal, COS7 lysate expressing mutant human TOR1A.
The nature of experiment [3]: binders of probe aFGF2 on microarray, primary screen, stem cell growth factor project, biochemical, small-molecule microarray, fluorescence 635/667 (AID 1067).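 Also: measures binding of biotinylated aFGF2 protein to printed compounds on slides; z-score merges feature fluorescence and signal-to-noise across triplicate slides.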 The note with it: higher = more signal.
Experiment [4] in a line: binders of probe aFGF10 on microarray, primary screen, stem cell growth factor project, biochemical, small-molecule microarray, fluorescence 635/667 (AID 1071).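 Also: score merges 667 nm spot intensity and signal to noise from triplicate slides.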 The settings on record: higher = more signal.
The target of experiment [5] is Neurogenic locus notch homolog protein 2 (Homo sapiens) (UniProt Q04721). Description: Notch2 binders on small-molecule microarrays, primary screen, biochemical, small-molecule microarray, 635 nm fluorescence, stem cell growth factors (AID 1073). The note with it: Notch2 binding, higher = more signal.
Experiment [6] concerns the target Pro-neuregulin-1, membrane-bound isoform (Homo sapiens) (UniProt Q02297). The experiment can be described thus: NRG1 binders on small-molecule microarrays, primary screen, psychiatric disease protein project, biochemical, small-molecule microarray, fluorescence 635/667 (AID 1075).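 Also: score combines 667 nm spot fluorescence with signal to noise.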 The settings on record: NRG1 binding, 635 nm fluorescence, higher = more signal.
Experiment [7] has as its system Neuregulin-1 EGF-like domain. The experiment can be described thus: binders of neuregulin-1 EGF-like domain, primary screen, biochemical, small-molecule microarray, 635 nm fluorescence (AID 1081).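 Also: binding of the protein to compounds printed on small-molecule microarray slides.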 The settings on record: small-molecule microarray binding, higher = more signal.
Experiment [8] in a line: FRG1 promoter luciferase signal modulators, primary screen, FRG1 inhibition for FSHD, cell-based, C2C12 myotubes, firefly/Renilla luciferase, luminescence (AID 1084). The settings on record: higher = more signal, called active from +8 up or from −8 down.
Experiment [9] in a line: binders of probe aFST on microarray, primary screen, stem cell growth factor project, biochemical, small-molecule microarray, fluorescence 635/667 (AID 1086).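 Also: score merges 667 nm fluorescence with signal-to-noise of each printed compound spot.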 The note with it: higher = more signal.
Experiment [10] can be described thus: binders of probe aHhip on microarray, primary screen, stem cell growth factor project, biochemical, small-molecule microarray, fluorescence 635/667 (AID 1087).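 Also: score merges spot fluorescence at 667nm with spot signal to noise ratio.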 The settings on record: higher = more signal.

Calls of active or inactive are those of the source.

Pro-neuregulin-1, membrane-bound isoform (Homo sapiens), sequence (Q02297 whole entry, looked up, the tested form may be a part, canonical isoform): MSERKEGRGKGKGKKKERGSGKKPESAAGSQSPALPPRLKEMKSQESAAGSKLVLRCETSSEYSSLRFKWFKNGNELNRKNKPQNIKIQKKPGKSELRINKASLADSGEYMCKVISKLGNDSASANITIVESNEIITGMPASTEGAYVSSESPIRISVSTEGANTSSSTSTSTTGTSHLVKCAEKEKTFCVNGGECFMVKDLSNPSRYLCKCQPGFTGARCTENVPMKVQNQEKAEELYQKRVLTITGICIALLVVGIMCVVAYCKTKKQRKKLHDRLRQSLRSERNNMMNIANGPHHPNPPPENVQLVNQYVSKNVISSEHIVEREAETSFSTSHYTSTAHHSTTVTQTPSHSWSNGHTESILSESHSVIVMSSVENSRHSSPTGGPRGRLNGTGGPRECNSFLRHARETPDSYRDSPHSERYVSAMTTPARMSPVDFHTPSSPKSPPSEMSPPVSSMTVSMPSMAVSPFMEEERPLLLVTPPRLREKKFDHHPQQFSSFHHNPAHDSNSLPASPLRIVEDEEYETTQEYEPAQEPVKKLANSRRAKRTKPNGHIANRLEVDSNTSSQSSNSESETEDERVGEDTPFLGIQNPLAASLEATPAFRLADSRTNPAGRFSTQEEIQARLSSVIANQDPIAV
Neurogenic locus notch homolog protein 2 (Homo sapiens), sequence (Q04721 whole entry, looked up, canonical isoform): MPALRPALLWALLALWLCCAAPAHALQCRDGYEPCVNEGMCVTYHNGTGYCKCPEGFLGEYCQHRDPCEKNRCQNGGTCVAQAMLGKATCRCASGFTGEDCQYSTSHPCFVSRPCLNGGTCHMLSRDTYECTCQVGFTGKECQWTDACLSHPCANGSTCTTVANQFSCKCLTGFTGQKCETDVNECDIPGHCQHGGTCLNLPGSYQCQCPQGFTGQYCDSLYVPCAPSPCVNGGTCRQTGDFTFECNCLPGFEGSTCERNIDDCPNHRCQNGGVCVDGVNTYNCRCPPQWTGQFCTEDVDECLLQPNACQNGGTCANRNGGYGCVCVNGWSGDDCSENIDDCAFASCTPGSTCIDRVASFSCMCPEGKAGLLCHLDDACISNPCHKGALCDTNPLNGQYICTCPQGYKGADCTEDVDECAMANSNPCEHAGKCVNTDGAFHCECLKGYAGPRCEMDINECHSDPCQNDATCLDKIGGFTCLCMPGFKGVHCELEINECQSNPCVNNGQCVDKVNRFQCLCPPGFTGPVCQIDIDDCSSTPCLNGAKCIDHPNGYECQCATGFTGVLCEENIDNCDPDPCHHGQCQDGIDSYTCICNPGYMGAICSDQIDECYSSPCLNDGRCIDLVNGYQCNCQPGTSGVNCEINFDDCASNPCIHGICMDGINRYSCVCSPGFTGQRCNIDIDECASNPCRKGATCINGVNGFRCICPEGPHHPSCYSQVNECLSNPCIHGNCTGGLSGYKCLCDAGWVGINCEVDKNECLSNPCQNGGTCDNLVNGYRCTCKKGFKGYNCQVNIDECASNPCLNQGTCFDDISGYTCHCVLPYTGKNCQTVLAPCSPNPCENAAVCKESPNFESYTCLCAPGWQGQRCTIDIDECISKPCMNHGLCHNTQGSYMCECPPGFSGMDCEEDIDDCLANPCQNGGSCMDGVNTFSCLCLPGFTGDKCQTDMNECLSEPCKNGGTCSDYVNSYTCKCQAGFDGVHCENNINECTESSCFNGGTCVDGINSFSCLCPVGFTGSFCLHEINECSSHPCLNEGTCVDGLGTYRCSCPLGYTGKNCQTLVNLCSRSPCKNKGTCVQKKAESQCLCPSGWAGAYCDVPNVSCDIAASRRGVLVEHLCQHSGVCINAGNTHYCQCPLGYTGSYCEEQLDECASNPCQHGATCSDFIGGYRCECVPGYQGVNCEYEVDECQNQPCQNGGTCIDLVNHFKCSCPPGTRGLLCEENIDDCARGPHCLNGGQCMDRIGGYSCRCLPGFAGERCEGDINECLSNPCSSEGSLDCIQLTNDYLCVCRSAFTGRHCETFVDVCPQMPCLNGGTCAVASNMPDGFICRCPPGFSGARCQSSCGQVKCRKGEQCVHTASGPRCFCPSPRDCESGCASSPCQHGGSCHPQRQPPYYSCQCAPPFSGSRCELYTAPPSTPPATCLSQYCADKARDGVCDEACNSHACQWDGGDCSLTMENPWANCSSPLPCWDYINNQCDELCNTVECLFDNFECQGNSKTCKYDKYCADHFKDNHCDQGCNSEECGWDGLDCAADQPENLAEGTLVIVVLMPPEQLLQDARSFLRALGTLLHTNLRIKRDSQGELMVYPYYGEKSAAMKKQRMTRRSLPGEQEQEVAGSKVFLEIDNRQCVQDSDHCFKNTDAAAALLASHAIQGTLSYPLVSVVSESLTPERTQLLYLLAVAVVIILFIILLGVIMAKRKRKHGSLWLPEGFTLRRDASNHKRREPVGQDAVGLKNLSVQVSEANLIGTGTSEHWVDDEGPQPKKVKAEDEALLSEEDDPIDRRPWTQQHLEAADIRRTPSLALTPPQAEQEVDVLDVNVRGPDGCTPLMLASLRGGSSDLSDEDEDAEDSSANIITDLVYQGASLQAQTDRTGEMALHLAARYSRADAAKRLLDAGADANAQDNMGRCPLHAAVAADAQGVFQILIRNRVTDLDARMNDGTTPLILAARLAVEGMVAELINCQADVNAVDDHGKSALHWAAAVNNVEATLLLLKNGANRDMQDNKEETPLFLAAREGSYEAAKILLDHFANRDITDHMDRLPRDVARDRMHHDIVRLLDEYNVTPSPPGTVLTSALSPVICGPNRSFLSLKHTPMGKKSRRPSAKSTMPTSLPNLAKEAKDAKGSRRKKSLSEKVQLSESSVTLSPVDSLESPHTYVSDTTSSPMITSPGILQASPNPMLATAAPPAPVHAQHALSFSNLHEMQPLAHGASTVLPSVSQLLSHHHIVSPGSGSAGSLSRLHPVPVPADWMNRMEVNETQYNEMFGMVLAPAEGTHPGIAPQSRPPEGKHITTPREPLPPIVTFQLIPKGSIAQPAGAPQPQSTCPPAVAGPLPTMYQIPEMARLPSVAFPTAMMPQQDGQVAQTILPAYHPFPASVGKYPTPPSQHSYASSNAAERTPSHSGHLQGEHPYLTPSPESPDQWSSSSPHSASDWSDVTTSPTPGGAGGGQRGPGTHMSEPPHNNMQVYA

Consider `C=C(CCCC)/C(=C/C[C@@H](OC(C)=O)c1cccc(OCCO)c1)c1cnc2ccccc2c1`, for which the composite z-score is -0.0295 in [1]; 0.314 in experiment [2]; -0.0015 in experiment [3]; 0.0122 in experiment [4]; 0.249 in [5]; 0.122 in experiment [6]. For the same compound, the composite z-score in [7] worked out at 0.274; in [9], 0.219; in experiment [10], 0.235. For the same compound, in experiment [8], the z-score is -0.269 (inactive).
On to `CCCCN1CC=CC23O[C@@H]4C=CCCOC(=O)C4[C@H]2C(=O)N(CCCCCO)[C@@H]3C1=O` (stereo not given in full), for which the composite z-score in [1] was -0.376; in experiment [2], -0.055; in experiment [3], -0.107; in [4] it was -0.0632; in [5] it was -1.06; in [6] it was -0.169. The composite z-score was 1.46 in experiment [7], -0.79 in experiment [9] and 0.107 in experiment [10]. In experiment [8], the z-score is -0.834 (inactive).
`COCCCNC(=O)[C@@]1(CCS(=O)(=O)c2ccccc2)N=C(c2ccc(OCCCO)cc2)O[C@H]1c1ccccc1N=[N+]=[N-]`: the composite z-score in experiment [1] came to 0.205; in [2], 2.1; in [3] it was 0.137; in experiment [4], 1.17; in experiment [5], 1.48; in experiment [6], 1.7. Besides, the composite z-score was 1.23 in [7], 1.63 in experiment [9] and -0.0645 in experiment [10]. Further, in [8], the z-score is 1.72 (inactive).
For `[N-]=[N+]=NCc1ccccc1[C@@H]1OC(c2ccc(OCCCO)cc2)=N[C@]1(CCS(=O)(=O)c1ccccc1)C(=O)N1CCCCC1`, the composite z-score is 0.0217 in experiment [1]; -0.267 in [2]; 0.0714 in experiment [3]; 0.398 in [4]; 1.66 in experiment [5]; 2.13 in experiment [6]. Moreover, the composite z-score in experiment [7] is 1.28; in experiment [9] it was 1.69; in experiment [10], -0.26. Besides, in [8], the z-score was -0.0344 (inactive).
As to `COC(=O)c1c(CC[C@@H](CO)NC(=O)N[C@@H](Cc2ccccc2)Cn2cc(-c3ccccn3)nn2)oc(C(=O)N2CCOCC2)c1C(=O)OC`, the composite z-score in [1] is -0.39; in [2], -0.451; in experiment [3], -0.0348; in [4], 0.218; in experiment [5], 0.303; in experiment [6] it was -0.0149. The composite z-score in [7] was 0.734; in experiment [9], 0.128; in experiment [10], -0.356. The z-score in experiment [8] is 0.183 (inactive).
In the case of `COCCOC(=O)N1C(=O)[C@@]2(c3cc(C#CCCO)ccc31)[C@H](c1ccc(O)cc1)N1[C@H](c3ccccc3)[C@H](c3ccccc3)OC(=O)[C@H]1[C@@H]2C(=O)N1CCN(c2ncccn2)CC1`, the composite z-score in experiment [1] is -0.788; in [2] it was 0.325; in experiment [3] it was 0.005; in experiment [4], 0.792; in experiment [5] it was 1.44; in [6] it was 1.49. Also, the results for the composite z-score in experiment [7], in experiment [9] and in [10] were 1.24, 0.437 and 0.783, respectively. Moreover, the z-score in experiment [8] is -0.606 (inactive).
With `NC(=O)N1C(=O)C2C(C1=O)C1C=C(CCCO)C2C(C2CC2)N1Cc1cc2c(cc1Br)OCO2` (stereo not given), the composite z-score in experiment [1] was 0.225; in [2] it was -0.13; in experiment [3], -0.093; in experiment [4], -0.33; in experiment [5] it was -0.191; in experiment [6] it was 0.946. Besides, the composite z-score in experiment [7] was 0.982; in experiment [9], 0.0364; in experiment [10], -0.0994. In addition, in experiment [8], the z-score is -0.472 (inactive).
With `CCN(CC)c1ccc(N2CC=CC34O[C@@H]5C=CCOC(=O)[C@@H]5[C@H]3C(=O)N(CCCCCCO)[C@@H]4C2=O)cc1` (stereo not given in full), the composite z-score in experiment [1] is 0.52; in [2] it was 0.19; in experiment [3] it was -0.167; in experiment [4], -0.631; in experiment [5], -0.489; in [6], 1.87. For the same compound, the values for the composite z-score in [7], in [9] and in experiment [10] were 1.46, -0.263 and -0.0296, respectively. Moreover, the z-score in [8] is -0.766 (inactive).
`CC(C)[Si](C#CCCCC#N)(O[C@H](c1ccccc1)c1cn(Cc2cccc(Cl)c2)nn1)C(C)C`: the composite z-score in [1] is -0.37; in experiment [2] it was 0.558; in [3], -0.104; in experiment [4], 0.689; in experiment [5] it was 0.799; in experiment [6], -0.0808. In addition, the composite z-score in [7] stood at 0.603; in [9], 0.624; in [10] it was 0.136. The z-score in experiment [8] is -1.04 (inactive).
Turning to `O=C1C2C=CC(C(O)c3ccc(-c4ccccc4)s3)N(Nc3ccccc3)C2C(=O)N1c1ccccc1` (stereo not given), the composite z-score is -0.288 in experiment [1]; -0.109 in [2]; 0.198 in experiment [3]; 0.44 in [4]; 1.61 in [5]; 2 in [6]. The results for the composite z-score in experiment [7], in [9] and in experiment [10] were 1.33, 1.62 and -0.0618, respectively. Further, the z-score in experiment [8] was -2.89 (inactive).
Turning to `CC(C)(C)OC(=O)CC[C@]1(C(N)=O)N=C(c2ccc(OCCCO)cc2)O[C@H]1c1ccccc1`, the composite z-score is 1.05 in experiment [1]; 1.16 in [2]; 0.0466 in experiment [3]; 0.27 in [4]; 1.53 in [5]; 2.53 in experiment [6]. Moreover, the composite z-score is 1.07 in [7], 0.994 in experiment [9] and 0.294 in experiment [10]. Besides, the z-score in [8] is -0.578 (inactive).
As for `O=C1O[C@@H](c2ccccc2)[C@@H](c2ccccc2)N2[C@@H](c3ccc(OCCO)cc3)[C@]3(C(=O)Nc4ccc(C#CCCO)cc43)[C@@H](C(=O)NC[C@H](O)c3ccccc3)[C@H]12`, the composite z-score in [1] is 0.193; in experiment [2] it was 0.458; in experiment [3], -0.0281; in experiment [4], 0.902; in [5], 0.578; in experiment [6] it was 1.01. Moreover, the composite z-score came to 1.17 in [7], 0.456 in experiment [9] and 0.0052 in [10]. For the same compound, the z-score in experiment [8] is -0.772 (inactive).
With `O=C1OCC=C[C@H]2OC34C=CCN(Cn5nnc6ccccc65)C(=O)[C@H]3N(CCCCCO)C(=O)[C@@H]4[C@@H]12` (stereo not given in full), the composite z-score was 0.4 in [1]; -0.629 in experiment [2]; -0.0069 in experiment [3]; -0.138 in experiment [4]; -0.637 in experiment [5]; 2.53 in [6]. Further, the composite z-score in [7] is 1.16; in experiment [9] it was -0.779; in experiment [10] it was -0.396. In [8], the z-score was -0.564 (inactive).
Consider `C=C[C@H](C)[C@@H](OC(=O)Nc1ccc(SC)cc1)c1ccc(O)c2ccccc12`, for which the composite z-score was -0.151 in experiment [1]; 0.152 in experiment [2]; 0.0111 in [3]; 0.358 in experiment [4]; 0.68 in experiment [5]; 0.423 in [6]. Moreover, the composite z-score is 1.43 in [7], 0.455 in experiment [9] and -0.0994 in [10]. In addition, the z-score in experiment [8] was 5.42 (inactive).
In the case of `COC(=O)C(CC#Cc1ccc2c(c1)[C@]1(C(=O)N2)[C@H](c2ccc(O)cc2)N2[C@H](c3ccccc3)[C@H](c3ccccc3)OC(=O)[C@H]2[C@@H]1C(=O)N1CCN(c2ncccn2)CC1)C(=O)OC`, the composite z-score is 0.136 in experiment [1]; 0.215 in experiment [2]; -0.0035 in [3]; 0.349 in experiment [4]; 0.577 in experiment [5]; 1.86 in experiment [6]. The values for the composite z-score in experiment [7], in experiment [9] and in [10] were 1.35, 0.599 and 0.351, respectively. Besides, the z-score in experiment [8] was -1.36 (inactive).
Consider `O=C(CS)NCCCCCNC(=O)[C@@H]1C[C@@H]2C(=O)NCC(=O)N2[C@@H]1c1ccc(O)cc1`, for which the composite z-score in [1] was -0.0188; in experiment [2], 0.654; in experiment [3] it was -0.11; in experiment [4], 0.0152; in experiment [5], -0.966; in experiment [6] it was 0.317. The composite z-score in experiment [7] was 1.39; in experiment [9], -0.155; in experiment [10], -0.0003. Besides, in experiment [8], the z-score was 0.111 (inactive).
